From PubChem BioAssay come the findings set out here.

Values without a mark were called inactive. For some of these results: Results with a measured potency or affinity are listed apart. Calls of active or inactive are those of the source. Unless noted, the rule behind the calls is not given here.

Test [1] is described as follows: antimalarial activity against Dd2 strain (AID 2302;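 active = growth inhibition above 50% at the single 2 µM test dose, taken to imply half-maximal potency below 2 µM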;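 note: 0% = DMSO untreated growth and 100% = chloroquine plus artemisinin killed control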). Particulars: P. falciparum Dd2 in RBCs, LDH growth readout, 72 h; at 2 µM; stronger effect = higher value.
Test [2] in a line: HepG2 cytotoxicity, primary screen, cytotoxicity control for P. falciparum antimalarial project, cell-based, ATP luminescence (AID 2303;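 active = inhibition above 50%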;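 note: 0% = DMSO wells and 100% = digitonin-killed cells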). Particulars: HepG2 viability, 24-48 h, at 10 µM, stronger effect = higher value.
The target of test [3] is L-lactate dehydrogenase (Plasmodium falciparum (isolate CDC / Honduras)) (UniProt Q27743). Description: PfLDH activity inhibition – cell lysate, 3D7 strain, counter-screen for P. falciparum growth inhibition project (AID 2304).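 Note: 0% = vehicle and 100% = reference inhibitor.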 Conditions: P. falciparum 3D7 crude extract, LDH APAD/NBT absorbance; at 2 µM; stronger effect = higher value. (A counterscreen serves to expose hits that act by an unwanted route or on another target.)
L-lactate dehydrogenase (Plasmodium falciparum (isolate CDC / Honduras)), sequence (Q27743 whole entry, looked up): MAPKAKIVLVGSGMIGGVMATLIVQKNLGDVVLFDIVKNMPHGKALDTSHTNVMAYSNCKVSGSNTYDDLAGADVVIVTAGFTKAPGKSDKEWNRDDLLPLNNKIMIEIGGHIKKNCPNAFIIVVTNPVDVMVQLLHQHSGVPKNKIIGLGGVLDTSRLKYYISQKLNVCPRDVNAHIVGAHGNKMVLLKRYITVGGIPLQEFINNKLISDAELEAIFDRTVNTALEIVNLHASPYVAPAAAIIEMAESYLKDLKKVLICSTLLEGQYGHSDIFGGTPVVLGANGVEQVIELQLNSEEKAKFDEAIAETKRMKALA

A short description of test [4]: inhibition of 3D7 malaria parasite growth – strain 3D7 (AID 2306).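 Note: 0% = DMSO wells and 100% = chloroquine plus artemisinin control wells.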 Conditions: P. falciparum 3D7 erythrocytic growth, LDH absorbance, 72 h; at 2 µM; stronger effect = higher value.
Test [5] concerns the target Calcium-dependent protein kinase 1 (Plasmodium falciparum (isolate 3D7)) (UniProt P62344). Description: PfCDPK1 kinase inhibitors, biochemical, TCAMS library (AID 1159585; cut-off not given, nearly all actives have IC50 up to about 0.98 µM;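 note: inhibitors leave more ATP so luminescence rises with inhibition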). Conditions: recombinant PfCDPK1, Kinase-Glo ATP depletion luminescence. Background: Kinase-Glo reads ATP consumption through a luciferase reaction.
The target in test [6] is Plasmodium falciparum protein kinase 6 (PK6, PF3D7_1337100) (UniProt Q8IDW1). Description: PfPK6 kinase inhibitors, biochemical, TCAMS library (AID 1159586). Conditions: recombinant PfPK6, Kinase-Glo ATP depletion luminescence.
Plasmodium falciparum protein kinase 6 (PK6, PF3D7_1337100), sequence (Q8IDW1 1-305): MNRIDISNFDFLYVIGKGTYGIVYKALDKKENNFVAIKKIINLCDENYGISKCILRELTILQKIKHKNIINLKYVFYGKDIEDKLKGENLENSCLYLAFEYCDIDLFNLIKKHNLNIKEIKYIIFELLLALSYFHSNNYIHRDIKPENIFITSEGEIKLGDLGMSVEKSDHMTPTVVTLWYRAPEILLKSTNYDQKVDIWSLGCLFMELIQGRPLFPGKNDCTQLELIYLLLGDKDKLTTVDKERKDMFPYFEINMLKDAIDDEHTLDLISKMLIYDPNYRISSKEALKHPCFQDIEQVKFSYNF
Test [7] addresses Protein kinase 7 (PK7), Plasmodium falciparum 3D7 (PF3D7_0213400) (UniProt Q7YTF7). Description: inhibition of Plasmodium PK7 catalytic activity – biochemical, TCAMS antimalarial set, Kinase-Glo luminescence (AID 1159587). Particulars: recombinant PfPK7, Kinase-Glo ATP depletion luminescence.
For test [8], the target named is Calcium-dependent protein kinase 4 (Plasmodium falciparum (isolate 3D7)) (UniProt Q8IBS5). Description: PfCDPK4 kinase inhibitors, biochemical, TCAMS library (AID 1159588; cut-off not given, nearly all actives have IC50 up to about 0.91 µM). Conditions: recombinant PfCDPK4, Kinase-Glo ATP depletion luminescence.
Calcium-dependent protein kinase 4 (Plasmodium falciparum (isolate 3D7)), sequence (Q8IBS5 whole entry, looked up): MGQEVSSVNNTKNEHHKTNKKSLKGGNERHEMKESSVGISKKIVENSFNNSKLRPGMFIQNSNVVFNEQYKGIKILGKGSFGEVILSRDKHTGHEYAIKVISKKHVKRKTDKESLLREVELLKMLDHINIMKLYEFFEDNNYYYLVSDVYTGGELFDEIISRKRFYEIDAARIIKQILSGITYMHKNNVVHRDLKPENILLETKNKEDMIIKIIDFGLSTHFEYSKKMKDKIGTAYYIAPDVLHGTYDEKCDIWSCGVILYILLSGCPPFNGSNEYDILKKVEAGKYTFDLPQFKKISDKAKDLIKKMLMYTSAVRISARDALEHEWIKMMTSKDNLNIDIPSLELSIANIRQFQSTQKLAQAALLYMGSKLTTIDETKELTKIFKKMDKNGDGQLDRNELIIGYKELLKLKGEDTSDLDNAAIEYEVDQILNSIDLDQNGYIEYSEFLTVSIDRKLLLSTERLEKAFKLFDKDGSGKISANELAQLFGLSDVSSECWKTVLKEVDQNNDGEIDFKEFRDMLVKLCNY

Protein kinase 7 (PK7), Plasmodium falciparum 3D7 (PF3D7_0213400), sequence (Q7YTF7 1-343): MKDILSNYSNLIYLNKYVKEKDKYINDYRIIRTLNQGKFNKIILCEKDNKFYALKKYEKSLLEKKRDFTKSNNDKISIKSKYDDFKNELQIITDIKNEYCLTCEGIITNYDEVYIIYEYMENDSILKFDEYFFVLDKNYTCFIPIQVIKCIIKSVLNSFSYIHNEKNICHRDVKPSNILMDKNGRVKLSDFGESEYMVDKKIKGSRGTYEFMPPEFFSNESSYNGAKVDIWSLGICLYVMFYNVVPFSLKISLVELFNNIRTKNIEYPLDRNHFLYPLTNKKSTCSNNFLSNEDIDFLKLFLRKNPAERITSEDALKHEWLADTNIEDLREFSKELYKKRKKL
Calcium-dependent protein kinase 1 (Plasmodium falciparum (isolate 3D7)), sequence (P62344 whole entry, looked up): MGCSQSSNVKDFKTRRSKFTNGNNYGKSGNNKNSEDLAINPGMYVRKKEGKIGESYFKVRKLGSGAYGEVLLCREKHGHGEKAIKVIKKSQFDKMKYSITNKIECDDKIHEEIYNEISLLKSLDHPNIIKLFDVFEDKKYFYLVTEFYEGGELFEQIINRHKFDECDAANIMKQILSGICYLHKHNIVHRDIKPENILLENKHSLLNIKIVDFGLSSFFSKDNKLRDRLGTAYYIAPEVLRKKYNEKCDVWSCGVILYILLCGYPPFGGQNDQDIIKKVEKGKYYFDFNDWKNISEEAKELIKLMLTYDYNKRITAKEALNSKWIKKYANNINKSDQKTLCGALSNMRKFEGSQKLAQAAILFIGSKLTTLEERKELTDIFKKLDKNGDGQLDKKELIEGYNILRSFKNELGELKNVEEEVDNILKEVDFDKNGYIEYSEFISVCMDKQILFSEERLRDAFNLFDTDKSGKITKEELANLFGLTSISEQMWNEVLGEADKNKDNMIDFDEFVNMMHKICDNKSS

Broadly, the inhibition is the drop in the measured response relative to a control, in per cent. In the case of `Cc1cc(N)c2cc(NC(=O)/C=C/c3ccccc3Cl)ccc2n1`, the growth inhibition in test [1] is 98% (active); in test [4] it was 100% (active). For the same molecule, the inhibition in test [2] was 81% (active); in test [3], -2%. For the same molecule, the outcome in test [5], in test [6], in test [7] and in test [8] was inactive.
For `O=C(/C=C/c1ccc(Cl)cc1)NCCCCCN1CCC(C(=O)Nc2cccc(Cl)c2)CC1`, the growth inhibition in test [1] is -6%; in test [4], 97% (active). The inhibition is 22% in test [2] and -8% in test [3]. Besides, the result in test [5], in test [6], in test [7] and in test [8] was inactive.
Regarding `Fc1ccc2nc(-c3cccc(-c4ccc(CN5CCN(c6cnccn6)CC5)cc4)c3)[nH]c2c1`, the growth inhibition in test [1] is 31%; in test [4], 96% (active). Besides, the inhibition in test [2] was 19%; in test [3], -4%. In addition, the outcome in test [5], in test [6], in test [7] and in test [8] was inactive.
Turning to `CN1CCN(CCCN(Cc2csc(-c3ccc(CNCc4ccccc4)cc3)n2)C(=O)c2cc(F)cc(F)c2)CC1`, the growth inhibition in test [1] is 53% (active); in test [4] it was 97% (active). In addition, the inhibition in test [2] was 60% (active); in test [3], -2%. Besides, the result in test [5], in test [6], in test [7] and in test [8] was inactive.
`O=C(Nc1ccc(OC2CCN(Cc3ccc(F)cc3)CC2)cc1)c1cccs1`: the results for the growth inhibition in test [1] and in test [4] were 52% (active) and 84% (active), respectively. In addition, the inhibition in test [2] is 6%; in test [3], -2%. Also, the outcome in test [5], in test [6], in test [7] and in test [8] was inactive.
Regarding `CCN1CCN(c2ccc(NC(=O)c3cc4c(C)nn(-c5ccccc5)c4s3)cc2C)CC1`, the results for the growth inhibition in test [1] and in test [4] were 81% (active) and 101% (active), respectively. Besides, the inhibition is 32% in test [2] and 5% in test [3]. Besides, the result in test [5], in test [6], in test [7] and in test [8] was inactive.
In the case of `FC(F)(F)c1ccc2nc(-c3ccc(-c4cccc(CN5CCN(c6ccncc6)CC5)c4)cc3)[nH]c2c1`, the growth inhibition in test [1] was 99% (active); in test [4] it was 101% (active). Further, the inhibition was 82% (active) in test [2] and 2% in test [3]. Besides, the result in test [5], in test [6], in test [7] and in test [8] was inactive.
`CCNc1cc(C(=O)N[C@@H](Cc2ccccc2)[C@H](O)CNC(C)(C)c2cccc(OC)c2)cc(N2CCCC2=O)c1`: the growth inhibition in test [1] was 99% (active); in test [4], 100% (active). In addition, the figures for the inhibition in test [2] and in test [3] were -3% and -6%, respectively. The outcome in test [5], in test [6], in test [7] and in test [8] was inactive.
In the case of `Fc1cc(Cl)ccc1Nc1ccnc2cc(-c3ccc(CN4CCOCC4)o3)ccc12`, the figures for the growth inhibition in test [1] and in test [4] were 98% (active) and 99% (active), respectively. Further, the inhibition in test [2] was 33%; in test [3], 0%. The outcome in test [5], in test [6], in test [7] and in test [8] was inactive.
In the case of `Cc1ccc(C=C2SC(=Nc3ccccc3)NC2=O)c(C)c1`, the growth inhibition is 90% (active) in test [1] and 93% (active) in test [4]. For the same molecule, the values for the inhibition in test [2] and in test [3] were 1% and -2%, respectively. In addition, the outcome in test [5], in test [6], in test [7] and in test [8] was inactive.
Take `COc1ccc2nc(/C=C/c3cccc4ccc(C)nc34)[nH]c2c1`: the growth inhibition in test [1] was 77% (active); in test [4], 98% (active). Moreover, the inhibition is 25% in test [2] and -1% in test [3]. Further, the outcome in test [5], in test [6], in test [7] and in test [8] was inactive.
`N#Cc1ccc(CN2CCC(Oc3ccc(NC(=O)c4ccsc4)cc3Cl)C2)cc1` (stereo not given): the figures for the growth inhibition in test [1] and in test [4] were 79% (active) and 88% (active), respectively. Moreover, the values for the inhibition in test [2] and in test [3] were 29% and -2%, respectively. Further, the result in test [5], in test [6], in test [7] and in test [8] was inactive.
In the case of `CC(C)C[C@H](NC(=O)c1cc2ccccc2s1)C(=O)N[C@H]1CCN(Cc2ccc(I)c(OCCN3CCCC3)c2)C1`, the growth inhibition in test [1] was 88% (active); in test [4] it was 92% (active). Also, the inhibition in test [2] was 3%; in test [3], -1%. Moreover, the outcome in test [5], in test [6], in test [7] and in test [8] was inactive.
Turning to `O=C(Nc1ccccc1)Nc1ccc(-n2ccc(C(F)(F)F)n2)cc1`, the growth inhibition in test [1] is 85% (active); in test [4], 95% (active). Further, the inhibition in test [2] is 15%; in test [3], -5%. Moreover, the outcome in test [5], in test [6], in test [7] and in test [8] was inactive.
As for `CCC(CO)NCC(O)Cn1c2ccc(Cl)cc2c2cc(Cl)ccc21` (stereo not given), the values for the growth inhibition in test [1] and in test [4] were 88% (active) and 96% (active), respectively. Besides, the inhibition in test [2] is 11%; in test [3], -2%. The result in test [5], in test [6], in test [7] and in test [8] was inactive.
For `CC(C)c1ccc2c(c1)c(SC(C)(C)C)c(CC(C)(C)C#N)n2Cc1ccc(Cl)cc1`, the results for the growth inhibition in test [1] and in test [4] were 95% (active) and 96% (active), respectively. Besides, the figures for the inhibition in test [2] and in test [3] were -3% and 8%, respectively. Besides, the result in test [5], in test [6], in test [7] and in test [8] was inactive.
With `C=C(C)Cn1cc(C2CCN(CCCCNC(=O)c3sc(-c4ccc(Cl)cc4Cl)nc3CO)CC2)c2ccccc21`, the growth inhibition in test [1] was 19%; in test [4], 82% (active). The inhibition in test [2] is 22%; in test [3], 4%. Besides, the result in test [5], in test [6], in test [7] and in test [8] was inactive.
Consider `O=C(c1ccc([N+](=O)[O-])o1)N1CCC(c2cn(Cc3cccc(F)c3)c3ccccc23)CC1`, for which the growth inhibition in test [1] is 95% (active); in test [4], 97% (active). In addition, the inhibition in test [2] is 1%; in test [3], -2%. Further, the result in test [5], in test [6], in test [7] and in test [8] was inactive.
In the case of `C=CCn1c(Sc2ccc(C#N)c([N+](=O)[O-])c2)nnc1-c1cc(OC)cc(OC)c1`, the figures for the growth inhibition in test [1] and in test [4] were 84% (active) and 96% (active), respectively. Besides, the inhibition in test [2] was 12%; in test [3], 0%. Besides, the outcome in test [5], in test [6], in test [7] and in test [8] was inactive.
Consider `CC1CCCN(c2ccc(NC(=O)c3cccs3)cc2[N+](=O)[O-])C1` (stereo not given), for which the growth inhibition in test [1] and in test [4] was 96% (active) in each case. Moreover, the inhibition was 14% in test [2] and -2% in test [3]. Besides, the result in test [5], in test [6], in test [7] and in test [8] was inactive.
